Results on 17 compounds are retold here after PubChem BioAssay (NCATS).

Each structure is given as a SMILES string. Values joined by “and” are separate entries in the source; they are usually repeats but may differ in a detail not shown here. Identical values can stand only once. Results filed as inconclusive are left out. Unmarked numbers belong to inactive results. Active and inactive are the calls of the source. Calls come from the whole dose curve; as a rule, active = well fitted curve in the direction sought with a large enough effect; inconclusive = small, poorly fitted or top-dose-only effect, or another doubt; inactive = no such curve, though single readings can be large; an effect the other way counts as inactive or inconclusive.

A short description of test [1]: Viability qHTS for spleen associated tyrosine kinase inhibitor (SYKi) naive MV4-11 cells (AID 1963823). Note: nearly all actives have a fitted effect of over 40% in size. Note: potency is the fitted concentration of half-maximal effect. The method in brief:
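qHTS, SYK inhibitor-naive MV4-11; 500 cells/well; 72 hr compound exposure, 37 C; CellTiter-Glo added, 10 min RT; luminescence read.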

The nature of test [2]: Viability qHTS for spleen associated tyrosine kinase inhibitor (SYKi) drug resistant MV4-11 cells (AID 1963824). Note: nearly all actives have a fitted effect of over 35% in size. Note: potency is the fitted concentration of half-maximal effect. The gist of the method:
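SYK inhibitor-resistant MV4-11 AML cells, 500 per well, added to predispensed compounds and incubated 72 hr at 37 C, 5% CO2. Viability measured by CellTiter-Glo luminescence after 10 min at room temperature.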
A general note: qHTS replaces the single test concentration by a dilution series.

Test [3] is described as follows: Quantitative highthroughput screen to assess conditional lethalithy of NOMO1 cells grown in RPMI1640 with untreated serum (RPMI+s) (AID 1963876).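 For Viability: 100% = DMSO wells and 0% = empty wells without cells.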 Note: nearly all actives have a fitted effect of over 35% in size. Note: potency is the fitted concentration of half-maximal effect. The method in brief: (§1)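 Each medium arm—HPLM with 10% dialyzed FBS, or RPMI1640 with 5 mM glucose and 10% untreated or dialyzed FBS—was screened against an 11-point, 3-fold compound titration for 48 h at 37 °C, with CellTiter-Glo luminescence as endpoint.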

The nature of test [4]: Quantitative highthroughput screen to assess conditional lethalithy of NOMO1 cells grown in RPMI1640 with dialyzed fetal bovine serum (RPMI+ds) (AID 1963877).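 For Viability: series mostly up to about 46 µM; 100% = DMSO control wells and 0% = empty wells.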 Note: nearly all actives have a fitted effect of over 30% in size. Note: potency is the fitted concentration of half-maximal effect. The gist of the method: as §1
A short description of test [5]: Quantitative highthroughput screen to assess conditional lethalithy of P12 Ichikawa cells grown in Human Plasma-Like Medium with dialyzed fetal bovine serum (HPLM+ds) (AID 1963879). For Viability: series mostly up to about 46 µM. Note: nearly all actives have a fitted effect of over 35% in size. Note: potency is the fitted concentration of half-maximal effect. The note with it: Potency: viability. The method in brief: as §1
The nature of test [6]: Quantitative highthroughput screen to assess conditional lethalithy of P12 Ichikawa cells grown in RPMI1640 with dialyzed fetal bovine serum (RPMI+ds) (AID 1963880).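 For Viability: 100% = DMSO wells and 0% = empty wells on each plate.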 Note: nearly all actives have a fitted effect of over 35% in size. Note: potency is the fitted concentration of half-maximal effect. The note with it: Potency: P12-Ichikawa viability. The method in brief: as §1
Test [7] can be described thus: Quantitative highthroughput screen to assess conditional lethalithy of P12 Ichikawa cells grown in RPMI1640 with untreated serum (RPMI+s) (AID 1963881).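 For Viability: series mostly up to about 46 µM; 100% = DMSO wells and 0% = empty wells without cells.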 Note: nearly all actives have a fitted effect of over 35% in size. Note: potency is the fitted concentration of half-maximal effect. The note with it: Potency: viability. The method in brief: as §1
A short description of test [8]: Quantitative highthroughput screen to assess conditional lethalithy of SEM cells grown in Human Plasma-Like Medium with dialyzed fetal bovine serum (HPLM+ds) (AID 1963882). For Viability: series mostly up to about 46 µM. Note: nearly all actives have a fitted effect of over 35% in size. Note: potency is the fitted concentration of half-maximal effect. The method in brief:
as §1

A short description of test [9]: Quantitative highthroughput screen to assess conditional lethalithy of SEM cells grown in RPMI1640 with unreated serum (RPMI+s) (AID 1963883).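 For Viability: 100% = DMSO wells and 0% = empty wells without cells.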 Note: nearly all actives have a fitted effect of over 35% in size. Note: potency is the fitted concentration of half-maximal effect. The method in brief:
as §1

A short description of test [10]: Quantitative highthroughput screen to assess conditional lethalithy of SEM cells grown in RPMI1640 with dialyzed fetal bovine serum (RPMI+ds) (AID 1963884). The method in brief: as §1
Test [11] in a line: Cellular viability qHTS for adrenocortical cancer (ACC) cell line SW-13 (AID 1963989).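 For activity (max response): cells grown in serum-free medium with ITS supplement; % is set by controls: 0 for no effect and ±100 for the full control effect.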 Note: nearly all actives have a fitted effect of over 65% in size. Note: potency is the fitted concentration of half-maximal effect. The note with it: SW-13 ACC cells viability, CellTiter-Glo, 48 h; activity (max response): stronger effect = lower value. The gist of the method: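 Luminescent ATP read-out (CellTiter-Glo, 20 min at room temperature) measured metabolically competent SW-13 cells after 48 h compound treatment. Final concentrations spanned up to 46 uM; bortezomib served as positive control.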

A short description of test [12]: Cellular viability qHTS for adrenocortical cancer (ACC) cell line NCI-H295R (AID 1963990). Note: nearly all actives have a fitted effect of over 60% in size. Note: potency is the fitted concentration of half-maximal effect. The gist of the method:
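IC50 and maximal efficacy derive from four-parameter logistic modelling of titration curves, with reads scaled between DMSO-only wells (0%) and doxorubicin hydrochloride (100% inhibition). Compounds spanned up to 46 uM over 48 h.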

A short description of test [13]: Quantitative highthroughput screen to assess conditional lethalithy of NOMO1 cells grown in Human Plasma-Like Medium with dialyzed fetal bovine serum (HPLM+ds) (AID 1963878). The gist of the method: as §1

Consider `Nc1[nH]c(=O)ncc1F`, for which the Potency entry in test [1], in [2], in test [3], in [4], in [5] and in [6] was “inactive” in each case. Besides, the Potency entry in test [7], in test [8], in test [9], in test [10] and in test [12] was “inactive” each time. The activity (max response) in [11] is 6.88%.

In the case of `CC(C)(C)C(=O)Oc1ccc(S(=O)(=O)Nc2ccccc2C(=O)NCC(=O)O)cc1`, the Potency result in test [1], in [2], in test [3], in [4], in [5] and in [6] was “inactive” in each case. Moreover, the Potency result in test [7], in [8], in test [9], in test [10] and in [12] was “inactive” in each case. The activity (max response) in test [11] is 1.32% and -4.44%.

Take `Cc1cc2c(s1)Nc1ccccc1N=C2N1CCN(C)CC1`: the values for the Potency in test [1] and in test [2] were 20600 nM (active) and 23.1 µM (active), respectively. Also, the Potency entry in test [3], in [4], in [5], in test [6], in test [8] and in [9] was “inactive” each time. The Potency result in [10] and in test [12] was “inactive” each time.

`CC1(C)O[C@H]2CC(=O)OC[C@]23[C@H]2CC[C@@]4(C)[C@H](c5ccoc5)OC(=O)[C@H]5O[C@]54[C@]2(C)C(=O)C[C@@H]13`: the Potency result in test [1], in test [2], in test [3], in test [4], in [5] and in test [6] was “inactive” throughout. The Potency entry in test [7], in test [10] and in test [12] was “inactive” in each case. Further, in test [11], the activity (max response) is 7.85%.

For the compound `CC(C)(OCc1nn(Cc2ccccc2)c2ccccc12)C(=O)O`, the Potency result in [1], in test [2], in [3], in [4], in [5] and in test [6] was “inactive” in each case. Also, the Potency result in [7], in test [8], in test [9], in [10] and in test [12] was “inactive” throughout. The activity (max response) in test [11] is 3.54%.

For `COCCCN1CCC(NC(=O)c2cc(Cl)c(N)c3c2OCC3)CC1`, the Potency entry in test [1], in test [2], in test [3], in [4], in test [5] and in test [6] was “inactive” each time. Further, the Potency entry in [8], in [9], in test [10] and in [12] was “inactive” each time. In addition, the activity (max response) in [11] is 15.7% and -2.89%.

`CCCc1cc(C(N)=S)ccn1`: the Potency result in [1], in test [2], in [3], in [4], in test [5] and in [6] was “inactive” each time. In addition, the Potency entry in test [8], in test [9], in [10] and in [12] was “inactive” in each case. Moreover, the activity (max response) in test [11] is 7.42% and -7.33%.

As to `CCN(c1ccccc1)c1cc(NC)[n+](C)c(C)n1`, the Potency in [1] is 18600 nM (active); in test [2], 18.6 µM (active). Further, the Potency entry in [3], in test [4], in [5], in test [6], in [8] and in [9] was “inactive” in each case. In addition, the Potency entry in test [10] and in test [12] was “inactive” in each case. Also, the activity (max response) in test [11] is -0.574%.

As for `COC(c1ccccc1)(c1ccccc1)[C@H](Oc1nc(C)cc(C)n1)C(=O)O`, the Potency entry in test [1], in [2], in test [3], in test [4], in [13] and in test [12] was “inactive” throughout. In test [11], the activity (max response) was 2.42% and -1.06%.

Consider `O=C1c2ccccc2-[n+]2ccc3c([nH]c4ccccc43)c21`, for which the Potency was 820 nM (active) in [1]; 0.651 µM (active) in [2]; 6620 nM (active) in test [3]; 5900 nM (active) in test [4]; 8330 nM (active) in test [5]; 9350 nM (active) in [6]. In addition, the Potency in test [7] was 8330 nM (active); in test [8], 2640 nM (active); in [9] it was 3320 nM (active); in [11], 2820 nM (active); in test [12], 2820 nM (active).

For `NC(=O)Nc1cc(-c2cccc(F)c2)sc1C(=O)N[C@H]1CCCNC1`, the Potency entry in [1] and in test [2] was “inactive” each time. Further, the Potency is 1050 nM (active) in [3]; 590 nM (active) in [4]; 1870 nM (active) in [5]; 1180 nM (active) in test [6]; 1180 nM (active) in [7]; 7.4 nM (active) in test [9]. The Potency in [11] was 1780 nM (active); in test [12], 794 nM (active).

For `O=C1c2c(O)cc(O)cc2OC(c2ccc(O)c(O)c2)C1O` (stereo unspecified), the Potency result in test [1], in [2], in test [3], in test [4], in [5] and in test [6] was “inactive” in each case. The Potency result in test [7], in test [9], in test [10] and in [12] was “inactive” each time.

As to `CC(C)[C@@H](CS(=O)(=O)C(C)C)N1C(=O)[C@@](C)(CC(=O)O)C[C@H](c2cccc(Cl)c2)[C@H]1c1ccc(Cl)cc1`, the Potency in test [1] was 18600 nM (active); in test [2] it was 14.6 µM (active) and 16.6 µM (active); in test [3], 1660 nM (active); in test [4] it was 2090 nM (active); in [5] it was 209 nM (active); in test [6], 1170 nM (active). For the same compound, the Potency in test [7] was 933 nM (active); in test [8], 4170 nM (active); in test [9], 295 nM (active).

For `Cn1cc(-c2ccncc2)c(-c2ccc(OCc3ccc4ccccc4n3)cc2)n1`, the Potency in test [1] is 4110 nM (active); in [2], 7.42 µM (active); in [5], 14800 nM (active); in test [6], 8330 nM (active). In addition, the Potency result in [3], in test [4], in [8] and in [9] was “inactive” in each case.

As for `Cc1ccc2c(=O)c3cccc(CC(=O)O)c3oc2c1C`, the Potency in test [1] is 2950 nM (active); in [2], 0.934 µM (active). Besides, the Potency entry in test [3], in test [4], in test [5], in test [6], in test [7] and in test [12] was “inactive” in each case. Also, the activity (max response) in test [11] is -13.4%.

As for `CC(C)=CC[C@@H](O)C1=CC(=O)c2c(O)ccc(O)c2C1=O`, the Potency in test [1] was 5250 nM (active); in [2], 2.63 µM (active); in test [3], 1660 nM (active); in test [4], 2090 nM (active); in test [5] it was 9350 nM (active); in [6], 13200 nM (active). The Potency entry in test [8] was “inactive”.

`NCCCC(N)(C(=O)O)C(F)F` (stereo unspecified): the Potency entry in test [1], in [2], in test [3], in test [4], in [5] and in test [6] was “inactive” in each case. The Potency entry in test [7], in [8], in [9] and in [12] was “inactive” each time. The activity (max response) in test [11] is 1.41% and -0.581%.
